In all, about 63,000 compounds went through this assay and about 1,100 (1.7%) were called active.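 Rule for the calls: active = compounds whose percent cytotoxicity in the single-dose primary screen, scaled between solvent and toxic-drug controls, exceeds 50; inactive = the rest.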 The list comes from a sample in which actives are over-represented; it also holds similar structures and randomly drawn compounds. Measured potencies and affinities stand elsewhere.
Assay: viability loss of HPDE-C7K cells – cell-based, fluorescence, HTS, primary screen (AID 431);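 note: 0% = DMSO solvent wells and 100% = doxorubicin-treated wells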
Conditions: HPDE-C7K KRASV12 cells, Alamar Blue viability, 48 h; at 10 µM; stronger effect = higher value
In the case of `O=C(Nc1cccnc1)c1ccc(COc2ccccc2Br)o1`, the cytotoxicity is reported as 30.3% (inactive).
In the case of `CCn1c(SCC(=O)Nc2cc(C)ccc2C)nc2c(c1=O)SC(C)C2` (stereo not drawn), the cytotoxicity is reported as 8.9% (inactive).
With `CC(C)Cc1nc(N2CCCCC2)c(C#N)c2c1CCC2` the cytotoxicity was 16.1% (inactive).
For `NS(=O)(=O)c1ccc(S(=O)(=O)N(Cc2ccccc2F)CC2CCCO2)cc1` (stereo not drawn), the cytotoxicity was 4% (inactive).
With `COCCCNC(=O)CS(=O)(=O)Cc1nc(-c2cccc(OC)c2)oc1C` the cytotoxicity was -6.5% (inactive).
In the case of `Cc1ccc(S(=O)(=O)Nc2cccc(-c3cn4ccsc4n3)c2)cc1`, the cytotoxicity is reported as 64% (active).
With `CCN(CC)CCOc1ncnc2c1oc1ccccc12` the cytotoxicity was -9.3% (inactive).
For `c1csc(C2C3=C(Nc4ncnn42)c2ccccc2OC3)c1` (stereo not drawn), the cytotoxicity was 8.9% (inactive).
For `COn1cnnc1-c1ccccc1`, the cytotoxicity was -14.1% (inactive).
With `Cc1csc(=N)n1CC(=O)N1CCc2ccccc21` the cytotoxicity was -5.1% (inactive).
For `CS(=O)(=O)N1CCC(c2noc(-c3ccc(C(F)(F)F)cc3)n2)CC1`, the cytotoxicity was 0.2% (inactive).
For `Cc1cc2cc(CN(Cc3ccc4c(c3)OCO4)Cc3nnnn3C3CCCC3)c(=O)[nH]c2cc1C`, the cytotoxicity was 2.4% (inactive).
With `COc1cccc(Oc2cnc(N)nc2-c2ccc(OC)cc2O)c1` the cytotoxicity was 45.2% (inactive).
For `CCOC(=O)c1c(C)n(C)c2cc(Br)c(C(=O)OC)cc12`, the cytotoxicity was 5.9% (inactive).
For `COc1cccc(NC(=O)C2CCCN(S(=O)(=O)c3cccc4cccnc34)C2)c1` (stereo not drawn), the cytotoxicity was 20.1% (inactive).
In the case of `COc1ccc(-c2cnc(SCC(=O)Nc3ccc4c(c3)OCO4)n2Cc2ccco2)cc1`, the cytotoxicity is reported as 18.8% (inactive).
In the case of `O=C(CCN1CCCC1Cc1ccccc1)c1ccc2c(c1)OCCO2` (stereo not drawn), the cytotoxicity is reported as -15.3% (inactive).
For `CCC(=O)N(CCc1ccccc1C)Cc1cc2cc3c(cc2[nH]c1=O)OCO3`, the cytotoxicity was -20.6% (inactive).
For `C/C(N)=C(/C#N)C(=O)CSc1nc2cc(Cl)ccc2s1`, the cytotoxicity was 12% (inactive).
For `COC(=O)c1[nH]c2c(c1C)C(=O)CC(c1ccccc1)C2` (stereo not drawn), the cytotoxicity was 48.3% (inactive).
In the case of `Cc1cc2c(=O)n(Cc3ccco3)c(SCC(=O)NCc3ccco3)nc2s1`, the cytotoxicity is reported as -12.9% (inactive).
For `Cc1sc(NC(=O)CSc2nnc(COc3ccccc3)n2C)c(C#N)c1C`, the cytotoxicity was 4.2% (inactive).
For `COc1ccc(CNC(=O)CSc2nc3nc(C)cc(C)n3n2)cc1`, the cytotoxicity was 1.6% (inactive).
With `CC1CC(=O)N(CC(=O)N2CCCC2)c2ccccc2S1` (stereo not drawn) the cytotoxicity was -21% (inactive).
In the case of `Cc1nc(N2CCCC2)c2nnn(Cc3ccccc3Cl)c2n1`, the cytotoxicity is reported as -7.7% (inactive).
For `COc1c(Br)cc(Br)cc1/C=N/n1c(C)nnc1C`, the cytotoxicity was 11.1% (inactive).
With `COc1ccc(C(=O)n2cnc(N)n2)cc1` the cytotoxicity was 6.1% (inactive).
In the case of `CC(C)Cn1c(N)c(C(=O)NCc2cccs2)c2nc3ccccc3nc21`, the cytotoxicity is reported as 92.2% (active).
